Data as given in PubChem BioAssay AID1259351 (ICCB-Longwood Screening Facility, Harvard Medical School, 2017).
Some of the results follow. A number with no mark means an inactive call. Calls of active or inactive are those of the source.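 The calls were made as follows: active = inhibition score at or above a set limit, where the score is 100 minus the three-replicate mean percent of control signal; inactive = the rest.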

Molecular target: Guanine nucleotide-binding protein G(i) subunit alpha-3 (Homo sapiens) (UniProt P08754)
Assay: inhibitors of GIV binding to Galpha-i3, confirmation, orthogonal assay for GIV-Galpha-i inhibitor project, biochemical, AlphaScreen, His-GIV, GST-Galphai3 (AID 1259351)
Details: purified proteins, 90 min, at 100 µM, active compounds read low

**Q.** Which AlphaScreen counts does the source give for `N#CC(C#N)=C(C#N)/C=C/n1c2ccccc2c2ccccc21` here?
**A.** 4560 (active)

**Q.** Which AlphaScreen counts does the source give for `COc1ccccc1CNc1ncc2nc(-c3ccccc3)oc2n1` here?
**A.** 40200

**Q.** `O=C(O)CCC(C(=O)O)N1C(=O)/C(=C\c2ccco2)SC1=S` (centres undefined) was tested. Which AlphaScreen counts did it give?
**A.** 2280 (active)

**Q.** Which AlphaScreen counts does the source give for `CCOC(=O)C1=C(C)N(c2ccc(OC)cc2)C(=O)/C1=C\c1ccco1` here?
**A.** 21400 (active)

**Q.** How did the AlphaScreen counts turn out when `O=C(O)c1cc(NS(=O)(=O)c2ccc3c(c2)CCCC3)cnc1N1CCOCC1` was run?
**A.** 28400

**Q.** Which AlphaScreen counts does the source give for `COC1=C(N2CCOCC2)C(=O)c2ccccc2C1=O` here?
**A.** 29700 (active)

**Q.** `Cc1ccc(C(=O)N2CCc3cc(CNC(=O)c4ccc(Br)cc4)ccc32)cc1` was tested. Which AlphaScreen counts did it give?
**A.** 29400

**Q.** With `O=C(O)c1c2ccccc2[nH]c2c1oc1cc(=O)ccc12` as the compound, how does the AlphaScreen counts read?
**A.** 19100 (active)

**Q.** For `COc1ccccc1N1C(=O)/C(=C/c2ccc(Cl)cc2)C=C1c1ccccc1`, which AlphaScreen counts is on record?
**A.** 45900

**Q.** For `Cc1ccc(NC(=O)c2nc[nH]c2C(=O)N2CCCCC2)c(C(=O)c2ccccc2)c1`, which AlphaScreen counts is on record?
**A.** 27800

**Q.** How did the AlphaScreen counts turn out when `O=C(NN=c1c(=O)c2ccccc2c1=O)c1ccncc1` was run?
**A.** 28200

**Q.** For `CCOc1cc(/C=C2/C(=O)N(c3nn[nH]n3)N=C2C)cc(Cl)c1OCC`, which AlphaScreen counts is on record?
**A.** 1950 (active)

**Q.** For `CCOC(=O)c1nc2cc(C)c(C)cc2nc1NC1CCCCC1`, which AlphaScreen counts is on record?
**A.** 38900

**Q.** `COc1ccc(N=Nc2c(-c3ccc(OC)cc3)[nH]oc2=O)cc1` was tested. Which AlphaScreen counts did it give?
**A.** 54000

**Q.** `Cn1cccc1/C=C1\C(=O)NC(=S)N(c2ccccc2)C1=O` was tested. Which AlphaScreen counts did it give?
**A.** 799 (active)

**Q.** For `CC(=O)Oc1cccc2c1C(=O)C=CC2=O`, which AlphaScreen counts is on record?
**A.** 35600

**Q.** `CC(=O)Nc1ccc(Nc2c3c4c(cccc4[nH]c2=O)C(=O)c2ccccc2-3)cc1` was tested. Which AlphaScreen counts did it give?
**A.** 27100

**Q.** For `CC1=NOC(=O)C1C(c1cccc(Br)c1)c1c(C)[nH]n(-c2ccccc2)c1=O` (centres undefined), which AlphaScreen counts is on record?
**A.** 2770 (active)

**Q.** For `COc1ccc(Nc2cc(C(=O)NCCCN(C)c3ccccc3)c3ccccc3n2)c(OC)c1`, which AlphaScreen counts is on record?
**A.** 33800

**Q.** `CCC(=O)N1CCc2cc(N3CC(C(=O)N4CCN(C(C)C)CC4)CC3=O)ccc21` (centres undefined) was tested. Which AlphaScreen counts did it give?
**A.** 27700

**Q.** `Cc1ccc(N2C(=O)/C(=C/c3ccc(OCC(=O)O)c(Br)c3)C(=O)NC2=S)cc1` was tested. Which AlphaScreen counts did it give?
**A.** 6910 (active)

**Q.** With `N#CSc1cc(SC#N)c(N)nc1N` as the compound, how does the AlphaScreen counts read?
**A.** 24300 (active)

**Q.** `Cc1nn(-c2ccccc2)c2sc(-c3noc(-c4ccccc4F)n3)cc12` was tested. Which AlphaScreen counts did it give?
**A.** 31800

**Q.** `COC(=O)Cn1nc2c(-c3nc(-c4ccc(Cl)cc4)no3)cccn2c1=O` was tested. Which AlphaScreen counts did it give?
**A.** 27400
